According to ChEMBL document CHEMBL2218924, “A broad activity screen in support of a chemogenomic map for kinase signalling research and drug discovery” (Biochem J, 2013):

Tests used:
[1] = target: Rho-associated protein kinase 2 (Homo sapiens) (UniProt O75116); settings: at 10 µM
[2] = target: Proto-oncogene tyrosine-protein kinase receptor Ret (Homo sapiens) (UniProt P07949); settings: at 1 µM
[3] = target: Proto-oncogene tyrosine-protein kinase receptor Ret (Homo sapiens) (UniProt P07949); settings: at 10 µM
[4] = target: Macrophage-stimulating protein receptor (Homo sapiens) (UniProt Q04912); settings: at 1 µM
[5] = target: Macrophage-stimulating protein receptor (Homo sapiens) (UniProt Q04912); settings: at 10 µM
[6] = target: Proto-oncogene tyrosine-protein kinase ROS (Homo sapiens) (UniProt P08922); settings: at 1 µM
[7] = target: Proto-oncogene tyrosine-protein kinase ROS (Homo sapiens) (UniProt P08922); settings: at 10 µM
[8] = target: Ribosomal protein S6 kinase alpha-1 (Homo sapiens) (UniProt Q15418); settings: at 1 µM
[9] = target: Ribosomal protein S6 kinase alpha-1 (Homo sapiens) (UniProt Q15418); settings: at 10 µM
[10] = target: Ribosomal protein S6 kinase alpha-3 (Homo sapiens) (UniProt P51812); settings: at 1 µM
[11] = target: Ribosomal protein S6 kinase alpha-3 (Homo sapiens) (UniProt P51812); settings: at 10 µM
[12] = target: Ribosomal protein S6 kinase alpha-6 (Homo sapiens) (UniProt Q9UK32); settings: at 10 µM
[13] = target: Mitogen-activated protein kinase 14 (Homo sapiens) (UniProt Q16539); settings: at 1 µM
[14] = target: Mitogen-activated protein kinase 14 (Homo sapiens) (UniProt Q16539); settings: at 10 µM
[15] = target: T1, Tyrosine-protein kinase receptor TYRO3 (Homo sapiens) (UniProt Q06418); settings: at 1 µM
T1 sequence (whole entry): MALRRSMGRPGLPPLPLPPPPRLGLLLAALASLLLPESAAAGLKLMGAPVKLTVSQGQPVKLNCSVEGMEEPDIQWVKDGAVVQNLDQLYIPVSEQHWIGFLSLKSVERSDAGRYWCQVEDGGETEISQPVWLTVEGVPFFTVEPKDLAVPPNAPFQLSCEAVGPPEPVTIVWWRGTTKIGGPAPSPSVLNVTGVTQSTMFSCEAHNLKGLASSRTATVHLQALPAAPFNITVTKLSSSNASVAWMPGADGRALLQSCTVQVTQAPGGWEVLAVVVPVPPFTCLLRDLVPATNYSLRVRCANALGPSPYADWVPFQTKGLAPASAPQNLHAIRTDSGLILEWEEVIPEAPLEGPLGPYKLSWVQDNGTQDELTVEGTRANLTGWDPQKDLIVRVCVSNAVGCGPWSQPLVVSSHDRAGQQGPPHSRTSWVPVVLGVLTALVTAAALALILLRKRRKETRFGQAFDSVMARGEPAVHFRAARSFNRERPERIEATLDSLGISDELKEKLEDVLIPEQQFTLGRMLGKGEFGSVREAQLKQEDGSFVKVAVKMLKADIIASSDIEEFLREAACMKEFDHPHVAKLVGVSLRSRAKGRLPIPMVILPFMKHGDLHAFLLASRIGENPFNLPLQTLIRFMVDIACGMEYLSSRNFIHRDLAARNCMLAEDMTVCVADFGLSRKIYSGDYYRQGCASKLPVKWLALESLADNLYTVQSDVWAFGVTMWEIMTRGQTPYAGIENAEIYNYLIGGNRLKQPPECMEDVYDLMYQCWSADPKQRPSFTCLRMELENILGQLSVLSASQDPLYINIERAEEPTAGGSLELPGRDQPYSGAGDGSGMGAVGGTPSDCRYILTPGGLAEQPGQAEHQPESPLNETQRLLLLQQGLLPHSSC

[16] = target: Ribosomal protein S6 kinase alpha-2 (Homo sapiens) (UniProt Q15349); settings: at 1 µM
[17] = target: Ribosomal protein S6 kinase alpha-2 (Homo sapiens) (UniProt Q15349); settings: at 10 µM
[18] = target: Ribosomal protein S6 kinase alpha-6 (Homo sapiens) (UniProt Q9UK32); settings: at 1 µM
[19] = target: T1, Tyrosine-protein kinase receptor TYRO3 (Homo sapiens); settings: at 10 µM

Proto-oncogene tyrosine-protein kinase ROS (Homo sapiens), sequence (P08922 whole entry): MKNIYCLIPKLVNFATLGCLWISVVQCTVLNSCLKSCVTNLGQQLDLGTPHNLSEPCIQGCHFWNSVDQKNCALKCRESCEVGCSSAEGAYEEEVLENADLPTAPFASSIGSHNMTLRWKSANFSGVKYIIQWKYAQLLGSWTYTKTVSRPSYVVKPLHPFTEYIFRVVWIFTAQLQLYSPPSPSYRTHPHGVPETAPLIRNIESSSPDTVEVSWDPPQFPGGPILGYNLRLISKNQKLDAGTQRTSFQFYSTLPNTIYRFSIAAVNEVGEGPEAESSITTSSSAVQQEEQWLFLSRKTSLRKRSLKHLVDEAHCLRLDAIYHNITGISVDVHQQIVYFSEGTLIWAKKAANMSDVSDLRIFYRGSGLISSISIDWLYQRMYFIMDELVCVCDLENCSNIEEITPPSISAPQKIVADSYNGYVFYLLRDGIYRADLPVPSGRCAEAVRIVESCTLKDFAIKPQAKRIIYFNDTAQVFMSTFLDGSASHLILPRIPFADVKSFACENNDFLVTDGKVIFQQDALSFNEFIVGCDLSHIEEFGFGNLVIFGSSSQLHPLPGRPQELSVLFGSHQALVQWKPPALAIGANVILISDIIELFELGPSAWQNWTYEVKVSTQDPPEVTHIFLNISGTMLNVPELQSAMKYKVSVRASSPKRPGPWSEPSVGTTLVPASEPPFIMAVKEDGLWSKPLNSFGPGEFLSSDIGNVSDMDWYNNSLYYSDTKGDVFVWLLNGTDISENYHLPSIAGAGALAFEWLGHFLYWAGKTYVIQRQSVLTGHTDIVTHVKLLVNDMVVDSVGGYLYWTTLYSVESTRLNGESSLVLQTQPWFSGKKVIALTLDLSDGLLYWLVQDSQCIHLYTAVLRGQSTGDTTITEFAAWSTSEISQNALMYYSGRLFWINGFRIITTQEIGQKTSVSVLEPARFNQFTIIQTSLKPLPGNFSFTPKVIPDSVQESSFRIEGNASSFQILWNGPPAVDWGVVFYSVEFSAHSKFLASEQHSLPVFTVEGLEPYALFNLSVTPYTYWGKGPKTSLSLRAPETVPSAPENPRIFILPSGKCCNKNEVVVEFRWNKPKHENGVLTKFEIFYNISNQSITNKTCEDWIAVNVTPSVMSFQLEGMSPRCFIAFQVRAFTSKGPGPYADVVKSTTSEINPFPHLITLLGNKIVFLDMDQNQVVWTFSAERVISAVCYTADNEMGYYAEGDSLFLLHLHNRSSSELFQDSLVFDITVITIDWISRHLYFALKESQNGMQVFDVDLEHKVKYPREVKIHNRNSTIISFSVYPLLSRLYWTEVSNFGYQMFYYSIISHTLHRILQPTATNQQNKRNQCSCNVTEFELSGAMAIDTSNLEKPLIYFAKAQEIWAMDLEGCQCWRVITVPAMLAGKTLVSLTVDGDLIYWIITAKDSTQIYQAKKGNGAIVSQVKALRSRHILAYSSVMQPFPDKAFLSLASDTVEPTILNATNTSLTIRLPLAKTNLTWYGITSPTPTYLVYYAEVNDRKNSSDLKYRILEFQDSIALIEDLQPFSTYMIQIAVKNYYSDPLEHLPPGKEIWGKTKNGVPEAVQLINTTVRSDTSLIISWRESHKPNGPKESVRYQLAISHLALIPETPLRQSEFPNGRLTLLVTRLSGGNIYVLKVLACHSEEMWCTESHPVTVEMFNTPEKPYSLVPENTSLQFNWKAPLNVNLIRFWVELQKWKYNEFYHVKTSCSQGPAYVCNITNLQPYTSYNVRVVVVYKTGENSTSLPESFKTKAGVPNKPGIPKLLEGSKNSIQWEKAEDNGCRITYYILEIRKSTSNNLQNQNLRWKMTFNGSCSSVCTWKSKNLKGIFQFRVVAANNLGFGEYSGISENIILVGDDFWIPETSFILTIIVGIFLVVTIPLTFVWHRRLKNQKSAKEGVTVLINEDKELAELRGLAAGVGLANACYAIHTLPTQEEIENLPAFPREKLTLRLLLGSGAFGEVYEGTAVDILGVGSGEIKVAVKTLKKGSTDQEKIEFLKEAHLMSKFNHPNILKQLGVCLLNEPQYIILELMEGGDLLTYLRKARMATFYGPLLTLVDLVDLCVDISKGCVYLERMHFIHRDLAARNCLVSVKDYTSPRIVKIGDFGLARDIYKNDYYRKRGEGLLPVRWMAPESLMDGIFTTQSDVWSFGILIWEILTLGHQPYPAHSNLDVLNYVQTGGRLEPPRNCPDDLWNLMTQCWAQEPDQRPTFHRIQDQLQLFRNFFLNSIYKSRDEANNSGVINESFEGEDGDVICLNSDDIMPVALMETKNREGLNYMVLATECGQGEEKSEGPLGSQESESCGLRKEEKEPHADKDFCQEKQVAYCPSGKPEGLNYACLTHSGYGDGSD
Macrophage-stimulating protein receptor (Homo sapiens), sequence (Q04912 25-304 limits assumed): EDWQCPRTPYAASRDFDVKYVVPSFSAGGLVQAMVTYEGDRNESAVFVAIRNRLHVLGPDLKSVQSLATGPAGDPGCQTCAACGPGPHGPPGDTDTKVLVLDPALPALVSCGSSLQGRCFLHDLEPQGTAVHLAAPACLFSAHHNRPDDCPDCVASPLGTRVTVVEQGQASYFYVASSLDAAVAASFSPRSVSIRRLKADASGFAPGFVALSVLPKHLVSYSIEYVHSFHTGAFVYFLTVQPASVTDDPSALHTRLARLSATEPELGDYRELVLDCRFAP
Macrophage-stimulating protein receptor (Homo sapiens), sequence (Q04912 310-1400 limits assumed): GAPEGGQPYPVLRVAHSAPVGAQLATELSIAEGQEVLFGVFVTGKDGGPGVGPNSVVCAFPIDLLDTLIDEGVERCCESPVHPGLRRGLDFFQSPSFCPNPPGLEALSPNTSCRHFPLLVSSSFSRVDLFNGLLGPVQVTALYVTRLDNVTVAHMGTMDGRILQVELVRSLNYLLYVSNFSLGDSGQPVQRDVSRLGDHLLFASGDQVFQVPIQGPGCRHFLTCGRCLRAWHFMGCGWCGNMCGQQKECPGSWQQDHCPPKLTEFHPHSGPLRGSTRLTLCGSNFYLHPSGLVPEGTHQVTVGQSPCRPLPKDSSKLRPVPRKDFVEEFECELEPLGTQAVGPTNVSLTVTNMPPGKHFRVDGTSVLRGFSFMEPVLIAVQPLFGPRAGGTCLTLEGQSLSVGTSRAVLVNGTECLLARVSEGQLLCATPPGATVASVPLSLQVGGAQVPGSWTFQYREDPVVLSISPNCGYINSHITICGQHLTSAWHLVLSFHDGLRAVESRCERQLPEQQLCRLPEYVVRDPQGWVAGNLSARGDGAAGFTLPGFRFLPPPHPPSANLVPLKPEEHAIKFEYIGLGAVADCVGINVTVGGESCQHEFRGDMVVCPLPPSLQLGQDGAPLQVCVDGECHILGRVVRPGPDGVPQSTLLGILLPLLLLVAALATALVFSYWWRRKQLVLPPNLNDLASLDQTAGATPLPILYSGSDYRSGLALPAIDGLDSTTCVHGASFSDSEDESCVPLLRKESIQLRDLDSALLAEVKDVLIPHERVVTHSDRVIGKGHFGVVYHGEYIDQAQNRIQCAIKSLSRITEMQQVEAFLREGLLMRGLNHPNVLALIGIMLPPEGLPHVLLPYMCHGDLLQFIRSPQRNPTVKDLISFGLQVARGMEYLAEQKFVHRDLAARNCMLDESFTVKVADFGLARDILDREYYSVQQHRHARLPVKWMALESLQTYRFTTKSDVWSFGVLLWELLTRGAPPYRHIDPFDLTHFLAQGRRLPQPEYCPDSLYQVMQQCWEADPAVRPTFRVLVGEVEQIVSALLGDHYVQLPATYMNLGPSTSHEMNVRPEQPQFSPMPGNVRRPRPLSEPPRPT
Rho-associated protein kinase 2 (Homo sapiens), sequence (O75116 whole entry, looked up): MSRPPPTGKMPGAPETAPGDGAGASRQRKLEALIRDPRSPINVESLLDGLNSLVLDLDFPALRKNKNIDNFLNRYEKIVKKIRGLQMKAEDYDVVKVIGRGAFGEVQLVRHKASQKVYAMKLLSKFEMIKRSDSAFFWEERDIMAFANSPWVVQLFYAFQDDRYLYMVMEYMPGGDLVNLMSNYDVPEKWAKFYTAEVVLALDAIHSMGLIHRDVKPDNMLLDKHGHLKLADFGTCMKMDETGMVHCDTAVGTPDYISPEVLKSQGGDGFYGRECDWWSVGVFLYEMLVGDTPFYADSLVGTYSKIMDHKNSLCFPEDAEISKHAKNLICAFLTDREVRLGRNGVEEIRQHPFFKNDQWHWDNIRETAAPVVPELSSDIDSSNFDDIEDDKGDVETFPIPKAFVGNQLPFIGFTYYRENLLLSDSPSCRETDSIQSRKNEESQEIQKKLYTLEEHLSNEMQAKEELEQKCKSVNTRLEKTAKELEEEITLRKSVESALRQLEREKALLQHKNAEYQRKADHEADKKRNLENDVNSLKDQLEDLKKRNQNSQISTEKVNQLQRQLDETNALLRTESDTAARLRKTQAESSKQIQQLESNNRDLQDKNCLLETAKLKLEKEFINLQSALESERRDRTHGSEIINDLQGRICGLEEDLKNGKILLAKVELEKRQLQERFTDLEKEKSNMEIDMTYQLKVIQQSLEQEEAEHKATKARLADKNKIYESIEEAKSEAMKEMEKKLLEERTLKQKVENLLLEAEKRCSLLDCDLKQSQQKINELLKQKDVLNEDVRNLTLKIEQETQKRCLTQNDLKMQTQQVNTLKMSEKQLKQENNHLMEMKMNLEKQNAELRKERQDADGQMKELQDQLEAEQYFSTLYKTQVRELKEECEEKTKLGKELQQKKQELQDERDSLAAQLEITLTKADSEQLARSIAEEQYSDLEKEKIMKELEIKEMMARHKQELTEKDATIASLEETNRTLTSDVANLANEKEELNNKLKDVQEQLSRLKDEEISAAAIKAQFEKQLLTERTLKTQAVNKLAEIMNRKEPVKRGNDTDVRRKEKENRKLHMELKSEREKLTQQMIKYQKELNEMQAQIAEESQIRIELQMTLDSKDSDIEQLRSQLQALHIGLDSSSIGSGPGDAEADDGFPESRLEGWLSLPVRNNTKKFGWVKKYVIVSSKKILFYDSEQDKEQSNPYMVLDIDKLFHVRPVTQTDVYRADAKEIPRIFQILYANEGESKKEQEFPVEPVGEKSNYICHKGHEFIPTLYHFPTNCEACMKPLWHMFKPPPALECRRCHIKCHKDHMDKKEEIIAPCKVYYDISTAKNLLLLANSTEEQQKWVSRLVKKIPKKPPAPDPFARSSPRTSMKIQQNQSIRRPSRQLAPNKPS

For O=C(c1ccccc1)c1ccc(N2CCOCC2)cc1O, the residual activity [1] was 90%, the residual activity [2] was 94% and the residual activity [3] was 100%. For the same compound, the residual activity [4] was 90%, the residual activity [5] was 99% and the residual activity [6] was 96%. The residual activity [7] was 98%, the residual activity [8] was 96% and the residual activity [9] was 85%. For the same compound, the residual activity [10] was 45%, the residual activity [11] was 38% and the residual activity [12] was 130%. It also gave a residual activity [13] of 79% and a residual activity [14] of 83%.

Work on CC(C)N(CCC(=O)c1ccc2ccccc2c1)Cc1ccccc1 yielded a residual activity [1] of 82%, a residual activity [5] of 67% and a residual activity [15] of 84%. For the same compound, the residual activity [10] was 54%, the residual activity [11] was 52% and the residual activity [13] was 81%. The residual activity [14] was 79%.

Compound O=C(Nc1ccc(Cl)cc1)c1ccccc1NCc1ccncc1 has a residual activity [2] of 53%, a residual activity [3] of 6% and a residual activity [8] of 129%.

O=C1NC(=O)C(c2cn(CCCO)c3ncccc23)=C1c1cnccn1 showed a residual activity [2] of 82%, a residual activity [3] of 81% and a residual activity [4] of 66%. It also gave a residual activity [5] of 58%, a residual activity [8] of 98% and a residual activity [9] of 99%. The residual activity [10] was 41%, the residual activity [11] was 45% and the residual activity [16] was 63%. It also gave a residual activity [17] of 55%, a residual activity [18] of 83% and a residual activity [12] of 65%. The residual activity [13] was 82% and the residual activity [14] was 92%.

With COc1ccc(COc2ccc(Cc3cnc(N)nc3N)cc2OC)cc1 the residual activity [1] was 78%, the residual activity [5] was 62% and the residual activity [6] was 81%. For the same compound, the residual activity [8] was 131%, the residual activity [9] was 109% and the residual activity [10] was 64%. The residual activity [11] was 64%, the residual activity [17] was 71% and the residual activity [18] was 110%. The residual activity [12] was 116% and the residual activity [14] was 99%.

O=S(=O)(NCCNC/C=C/c1ccc(Br)cc1)c1cccc2cnccc12 gave a residual activity [3] of 82%, a residual activity [8] of 53% and a residual activity [9] of 24%. The residual activity [10] was 26%, the residual activity [11] was 6% and the residual activity [16] was 70%. For the same compound, the residual activity [17] was 13%, the residual activity [18] was 18% and the residual activity [12] was 9%.

Fc1ccc(-c2nc3n(c2-c2ccncc2)CCS3)cc1 gave a residual activity [2] of 98%, a residual activity [3] of 83% and a residual activity [8] of 73%. The residual activity [9] was 81%, the residual activity [10] was 64% and the residual activity [11] was 52%. The residual activity [12] was 92%, the residual activity [13] was 16% and the residual activity [14] was 3%.

O=C1NC(=O)C(c2c[nH]c3ccccc23)=C1c1c[nH]c2ccccc12 was tested, and the residual activity [2] was 79%, the residual activity [3] was 28% and the residual activity [5] was 70%. It also gave a residual activity [8] of 22%, a residual activity [9] of 3% and a residual activity [10] of 27%. For the same compound, the residual activity [11] was 3%, the residual activity [16] was 5% and the residual activity [17] was 0%. It also gave a residual activity [18] of 9%, a residual activity [12] of 1% and a residual activity [13] of 98%. The residual activity [14] was 73%.

O=C1Nc2ccccc2/C1=C\c1c(Cl)[nH]c2ccccc12 was tested, and the residual activity [1] was 81%, the residual activity [4] was 86% and the residual activity [19] was 67%. The residual activity [10] was 60%, the residual activity [11] was 25% and the residual activity [17] was 44%. The residual activity [18] was 51%, the residual activity [12] was 33% and the residual activity [14] was 45%.

With Cc1cc(C)c(/C=C2\C(=O)Nc3ccccc32)[nH]1 the residual activity [1] was 80%, the residual activity [15] was 68% and the residual activity [19] was 62%. It also gave a residual activity [8] of 51%, a residual activity [9] of 11% and a residual activity [10] of 26%. The residual activity [11] was 5%, the residual activity [16] was 27% and the residual activity [17] was 4%. It also gave a residual activity [18] of 38%, a residual activity [12] of 17% and a residual activity [13] of 79%. The residual activity [14] was 98%.

CCOc1nc(NC(=O)Cc2cc(OC)ccc2OC)cc(N)c1C#N was tested, and the residual activity [17] was 71%.

COc1cc2c(cc1OC)-c1n[nH]c(Nc3cccc(F)c3)c1C2 showed a residual activity [2] of 64%, a residual activity [3] of 19% and a residual activity [5] of 68%. The residual activity [19] was 50%, the residual activity [8] was 112% and the residual activity [9] was 79%. It also gave a residual activity [10] of 63%, a residual activity [11] of 39% and a residual activity [17] of 63%. It also gave a residual activity [18] of 105%, a residual activity [13] of 69% and a residual activity [14] of 44%.

Compound O=C(O)/C=C/c1cc(Br)c(Br)c(Br)c1Br has a residual activity [2] of 103%, a residual activity [3] of 103% and a residual activity [4] of 56%. It also gave a residual activity [5] of 43%, a residual activity [6] of 108% and a residual activity [7] of 97%. It also gave a residual activity [15] of 98%, a residual activity [19] of 106% and a residual activity [8] of 110%. It also gave a residual activity [9] of 89%, a residual activity [10] of 59% and a residual activity [11] of 43%. For the same compound, the residual activity [13] was 77% and the residual activity [14] was 90%.

COc1ccc(CNC(=O)Nc2ncc([N+](=O)[O-])s2)cc1 gave a residual activity [15] of 106%, a residual activity [19] of 108% and a residual activity [8] of 136%. It also gave a residual activity [9] of 109%.

For COc1cc2nccc(Oc3ccc(NC(=O)Nc4cc(C)on4)c(Cl)c3)c2cc1OC, the residual activity [2] was 0%, the residual activity [3] was -1% and the residual activity [4] was 31%. The residual activity [5] was 3%, the residual activity [6] was 24% and the residual activity [7] was 16%. It also gave a residual activity [15] of 10%, a residual activity [19] of 8% and a residual activity [8] of 105%. For the same compound, the residual activity [9] was 77%, the residual activity [10] was 60% and the residual activity [11] was 35%. For the same compound, the residual activity [18] was 99%.

N#C/C(=C1/Nc2ccccc2S1)c1ccnc(NCCc2cccnc2)n1 gave a residual activity [2] of 63%, a residual activity [3] of 47% and a residual activity [4] of 84%. The residual activity [5] was 46%, the residual activity [15] was 97% and the residual activity [19] was 74%. The residual activity [18] was 63%, the residual activity [12] was 63% and the residual activity [13] was 76%. For the same compound, the residual activity [14] was 41%.

Compound CCOC(=O)c1c(C)[nH]c(/C=C2\C(=O)Nc3ccccc32)c1C has a residual activity [2] of 24%, a residual activity [3] of 14% and a residual activity [10] of 88%. For the same compound, the residual activity [11] was 75%, the residual activity [16] was 72% and the residual activity [17] was 77%. It also gave a residual activity [18] of 88% and a residual activity [12] of 90%.

Work on O=c1cc(N2CCNCC2)oc2c(-c3ccccc3)cccc12 yielded a residual activity [1] of 80%, a residual activity [4] of 76% and a residual activity [5] of 58%. For the same compound, the residual activity [6] was 97%, the residual activity [7] was 91% and the residual activity [15] was 94%. It also gave a residual activity [19] of 96%, a residual activity [8] of 124% and a residual activity [9] of 96%. The residual activity [10] was 51%, the residual activity [11] was 36% and the residual activity [17] was 104%. The residual activity [12] was 89%, the residual activity [13] was 101% and the residual activity [14] was 98%.

O=C1NC(=O)C(c2cn(CCCn3ccnc3)c3ccccc23)=C1Nc1ccccc1 showed a residual activity [2] of 102%, a residual activity [3] of 70% and a residual activity [8] of 8%. For the same compound, the residual activity [9] was 1%, the residual activity [10] was 3% and the residual activity [11] was 1%. It also gave a residual activity [16] of 0%, a residual activity [17] of -1% and a residual activity [18] of 5%. For the same compound, the residual activity [12] was 2%, the residual activity [13] was 62% and the residual activity [14] was 78%.

With NCCNc1ncc(C(N)=O)c(Nc2cccc(C(F)(F)F)c2)n1 the residual activity [8] was 116%, the residual activity [9] was 59% and the residual activity [11] was 35%. For the same compound, the residual activity [16] was 82% and the residual activity [17] was 29%.

CN([C@@H](Cc1ccc(OS(=O)(=O)c2cccc3cnccc23)cc1)C(=O)N1CCN(c2ccccc2)CC1)S(=O)(=O)c1cccc2cnccc12 showed a residual activity [15] of 118%, a residual activity [16] of 99% and a residual activity [17] of 99%.
